We go through 39 compounds from the supplement of paper PMC7380943.
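Note: compound given one day before doxycycline, which switches on I-SceI endonuclease expression to create double-strand breaks within the integrated reporter.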

The assay relates to CLZ3 (HCA2 human fibroblast dual HR-NHEJ reporter). As to the kind of experiment: HR repair efficiency (tdTomato+ cells) relative to control (log10 fold); higher = more homologous recombination. The conditions noted are these: 5 µM; doxycycline 0.5 ug/mL.
As for `O=c1c(-c2ccc(O)cc2)coc2cc(O)ccc12` [Daidzein], the “HR repair efficiency (log10)” value is -0.15.
The result for `O=C(/C=C/c1ccc(O)c(O)c1)O[C@@H]1C[C@](O)(C(=O)O)C[C@@H](O)[C@H]1O` [Chlorogenic Acid] reads -0.132; that for `Cc1ccc(C(C)C)c(O)c1` [Thymol], 0.0691.
Turning to `CC(C)=CCc1c(O)ccc(C(=O)/C=C/c2ccc(O)cc2)c1O` [Isobavachalcone], the “HR repair efficiency (log10)” value came to 0.0547.
The result for `COc1cc2ccc(=O)oc2c(O)c1O` [Fraxetin] reads 0.272.
The result for `O=C1C[C@@H](c2ccc(O)cc2)Oc2cc(O)cc(O)c21` [Naringenin] reads -0.025; that for `CC1(C)[C@@H](O)CC[C@]2(C)[C@H]3C(=O)C=C4[C@@H]5C[C@@](C)(C(=O)O)CC[C@]5(C)CC[C@@]4(C)[C@]3(C)CC[C@@H]12` [Glycyrrhetinic Acid], 0.158; that for `CC[C@H](CC[C@@H](C)[C@H]1CC[C@H]2[C@@H]3CC=C4C[C@@H](O[C@@H]5O[C@H](CO)[C@@H](O)[C@H](O)[C@H]5O)CC[C@]4(C)[C@H]3CC[C@]12C)C(C)C` [Daucosterol], 0.0626.
The result for `COc1ccc(-c2coc3cc(O)cc(O)c3c2=O)cc1` [Biochanin A] reads 0.0228.
In the case of `CC(=O)OCC1=C[C@@H]2OC(=O)C3=CO[C@@H](O[C@@H]4O[C@H](CO)[C@@H](O)[C@H](O)[C@H]4O)[C@H]1[C@@H]32` [Asperuloside], the “HR repair efficiency (log10)” value is 0.1.
For `O=c1cc(-c2ccc(O[C@@H]3O[C@H](CO)[C@@H](O)[C@H](O)[C@H]3O)cc2)oc2cc(O)c([C@@H]3O[C@H](CO)[C@@H](O)[C@H](O)[C@H]3O[C@@H]3OC[C@H](O)[C@H](O)[C@H]3O)c(O)c12` [Vaccarin], the “HR repair efficiency (log10)” value was -0.086.
Take `COc1ccc(-c2oc3c(CC=C(C)C)c(O[C@@H]4O[C@H](CO)[C@@H](O)[C@H](O)[C@H]4O)cc(O)c3c(=O)c2O[C@@H]2O[C@@H](C)[C@H](O)[C@@H](O)[C@H]2O)cc1` [Icarrin]: the “HR repair efficiency (log10)” value is 0.0409.
The result for `COc1ccc(/C=C/C(=O)O)cc1O` [Isoferulic Acid] reads 0.0607.
The result for `COc1c(O)cc2oc(-c3ccccc3)cc(=O)c2c1O` [Oroxylin A] reads 0.0534.
With `OC[C@H]1O[C@@H](Oc2c(O)cc(O)cc2/C=C/c2ccc(O)cc2)[C@H](O)[C@@H](O)[C@@H]1O` [2,3,5,4'-Tetrahydroxy Stilbene 2-Ο-Β-D-Glucoside] the figure was -0.0324; with `COc1cc2c(c(OC)c1OC)-c1c(cc(OC)c(OC)c1OC)C[C@H](C)[C@H](C)C2` [Schisandrin A], -0.0756.
`CC[C@H](/C=C/[C@@H](C)[C@H]1CC[C@H]2[C@@H]3CC=C4C[C@@H](O)CC[C@]4(C)[C@H]3CC[C@]12C)C(C)C` [Stigmasterol]: the “HR repair efficiency (log10)” value is -0.14.
Turning to `C[C@@H]1O[C@@H](O[C@H]2[C@H](O[C@H]3CC[C@@]4(C)[C@@H](CC[C@]5(C)[C@@H]4CC=C4[C@@H]6CC(C)(C)CC[C@]6(C(=O)O)CC[C@]45C)[C@]3(C)CO)OC[C@H](O)[C@@H]2O)[C@H](O)[C@H](O)[C@H]1O` [α-Hederin], the “HR repair efficiency (log10)” value was -0.192.
Turning to `O=C(O)C1=C[C@@H](O)[C@@H](O)[C@H](O)C1` [Shikimic Acid], the “HR repair efficiency (log10)” value was determined as 0.17.
On to `C[C@H]1O[C@H](O[C@@H]2[C@@H](O)[C@H](OCCc3ccc(O)c(O)c3)O[C@H](CO[C@H]3OCC(O)(CO)[C@@H]3O)[C@H]2OC(=O)/C=C/c2ccc(O)c(O)c2)[C@@H](O)[C@@H](O)[C@@H]1O` (some centres undefined) [Forsythoside B], for which the “HR repair efficiency (log10)” value worked out at 0.076.
The result for `CC(CC(=O)C[C@@H](C)[C@H]1CC(=O)[C@@]2(C)C3=C(C(=O)C[C@]12C)[C@@]1(C)CC[C@H](O)C(C)(C)[C@@H]1C[C@@H]3O)C(=O)O` (some centres undefined) [Ganoderic Acid B] reads 0.0793.
With `C[C@H](CCC(=O)NCCS(=O)(=O)O)[C@H]1CC[C@H]2[C@@H]3C[C@H](O)[C@@H]4C[C@H](O)CC[C@]4(C)[C@H]3CC[C@]12C` [Taurohyodeoxycholic Acid] the figure was 0.133; with `Cn1c(=O)c2c(ncn2C)n(C)c1=O` [Caffeine], 0.0527; with `C[C@@H]1CC[C@@]2(NC1)O[C@H]1C[C@H]3[C@@H]4CC=C5C[C@@H](O[C@@H]6O[C@H](CO)[C@H](O)[C@H](O[C@@H]7O[C@H](CO)[C@@H](O)[C@H](O)[C@H]7O)[C@H]6O[C@@H]6O[C@@H](C)[C@H](O)[C@@H](O)[C@H]6O)CC[C@]5(C)[C@H]4CC[C@]3(C)[C@H]1[C@@H]2C` [Solasonine], 0.0163.
With `OC[C@H]1OC(O)[C@H](O)[C@@H](O)[C@H]1O` (stereo partly drawn) [D-Galactose], the “HR repair efficiency (log10)” value was -0.0597.
With `CC1=C2C(=O)O[C@@H](c3ccoc3)[C@]2(C)CCC1` [Fraxinellone] the figure was 0.113; with `O=Cc1ccc(O)cc1` [4-Hydroxybenzaldehyde], 0.0974.
With `O=C1C=C2C=C[C@@H](O)[C@H](O)[C@H]2O1` [Griffonilide] the figure was 0.00766.
With `CC(C)=CC(O)C/C(C)=C/COc1c2ccoc2cc2oc(=O)ccc12` (centres undefined) [Notopterol] the figure was 0.151; with `CC(=O)OC1CC23CC(C)(O)C(CCC2C(C)(O)C2C4OC4C(C)(C)C12O)C3O` (centres undefined) [Rhodojaponin Ii], -0.000636; with `CC1(C)O[C@H]1COc1c2ccoc2cc2oc(=O)ccc12` [Oxypeucedanin], 0.0078.
Consider `Oc1ccc2c(c1)OCO2` [Sesamol], for which the “HR repair efficiency (log10)” value is 0.234.
The result for `CC(C)=CCC[C@](C)(O[C@@H]1O[C@H](CO)[C@@H](O)[C@H](O)[C@H]1O)[C@H]1CC[C@]2(C)[C@@H]1[C@H](O)C[C@@H]1[C@@]3(C)CC[C@H](O)C(C)(C)[C@@H]3[C@@H](O[C@@H]3O[C@H](CO)[C@@H](O)[C@H](O)[C@H]3O[C@@H]3O[C@@H](C)[C@H](O)[C@@H](O)[C@H]3O)C[C@]12C` [Ginsenoside Re] reads -0.0179.
The result for `C/C1=C/CC[C@H](C)C(=O)C[C@@H](C(C)C)C(=O)C1` [Curdione] reads 0.0177.
For `c1ccc2c(c1)OC1c3ccccc3OCC21` (centres undefined) [Pterocarpan], the “HR repair efficiency (log10)” value is -0.0555.
As to `C=C1CCC[C@]2(C)C[C@]3(O)OC(=O)C(C)=C3C[C@@H]12` [Atractylenolide Ⅲ], the “HR repair efficiency (log10)” value is 0.0176.
The result for `CN[C@@H](C)[C@H]1[C@H](O)C[C@@]2(C)[C@@H]3CC[C@H]4C(C)(C)[C@@H](NC)CC[C@@]45C[C@@]35CC[C@]12C` [Cyclovirobuxine D] reads 0.0389; that for `O=c1c(O)c(-c2ccc(O)c(O)c2)oc2cc(O)cc(O)c12` [Quercetin], 0.086.
For `NC(=O)NC1NC(=O)NC1=O` (centres undefined) [Allantoin], the “HR repair efficiency (log10)” value came out at 0.00746.
